Consider nine compounds from PubChem BioAssay (NCI).

Compounds without any hit were thinned out: in the full panel of roughly 83,000, 20% have a hit.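 Treatment: one concentration, 48 hours, 96-well format. Scoring: percent growth, with anything below 10 considered active.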 Values without a mark were called inactive. Calls of active or inactive are those of the source.

Among the test systems are SR leukemia; RPMI-8226 leukemia; OVCAR-8 ovarian; OVCAR-5 ovarian; OVCAR-4 ovarian; SK-OV-3 ovarian; IGROV1 ovarian; OVCAR-3 ovarian; NCI/ADR-RES ovarian; T-47D breast; BT-549 breast; MDA-MB-435 melanoma; SW-620 colon; MCF7 breast; HCT-116 colon; HCC-2998 colon; KM12 colon; HS 578T breast.
Holding throughout (assay): NCI-60 one-dose screen, 48 h (100 = growth as untreated, 0 = no growth, -100 = all killed)
Common to all, as to conditions: 10 µM unless noted

Take `C=CCNCCC#N`: the growth was 89.7% with SR leukemia; 101% with RPMI-8226 leukemia; 96.8% in the test on OVCAR-8 ovarian; 108% in the test on OVCAR-5 ovarian; 106% in the test with OVCAR-4 ovarian; 103% in the test with SK-OV-3 ovarian. The growth was 108% in the test on IGROV1 ovarian; 114% in the test on OVCAR-3 ovarian; 117% with NCI/ADR-RES ovarian; 96.3% in the test on T-47D breast; 105% with BT-549 breast; 109% in the test with MDA-MB-435 melanoma. Further, the growth in the test with SW-620 colon is 110%; in the test on MCF7 breast it was 99.5%; in the test with HCT-116 colon it was 100%; in the test on HCC-2998 colon it was 116%; with KM12 colon it was 115%.
On to `COC(=O)C(C(=O)OC)C(Br)C(Br)C(Br)c1ccccc1` (configuration not stated), for which the growth is -10% (active) in the test with SR leukemia; 80.5% in the test on RPMI-8226 leukemia; 91.8% with OVCAR-8 ovarian; 120% in the test on OVCAR-5 ovarian; 90.1% in the test on OVCAR-4 ovarian; 109% in the test with SK-OV-3 ovarian. The growth was 107% with IGROV1 ovarian; 92.6% in the test with OVCAR-3 ovarian; 111% with NCI/ADR-RES ovarian; -32.9% (active) in the test on T-47D breast; 108% with BT-549 breast; 91.2% with MDA-MB-435 melanoma. The growth was 18.6% in the test on SW-620 colon; 8.14% (active) in the test with MCF7 breast; 16.5% in the test on HCT-116 colon; 110% with HCC-2998 colon; 101% with KM12 colon.
For the compound `CC(C)(C)c1ccc([I+]c2ccc(C(C)(C)C)cc2)cc1`, the growth is 5.64% (active) in the test with SR leukemia; -19.9% (active) with RPMI-8226 leukemia; 7.15% (active) in the test with OVCAR-8 ovarian; 49.6% in the test on OVCAR-5 ovarian; 18.3% in the test with OVCAR-4 ovarian; 30.3% with SK-OV-3 ovarian. Moreover, the growth in the test on IGROV1 ovarian is 20.9%; in the test on OVCAR-3 ovarian, 2.92% (active); with HS 578T breast, 29.1%; in the test on NCI/ADR-RES ovarian it was 90.2%; in the test with BT-549 breast, -5.08% (active); in the test with MDA-MB-435 melanoma, -49.1% (active). The growth in the test on MCF7 breast was 7.68% (active); in the test with HCT-116 colon, 7.47% (active); with HCC-2998 colon, 13.4%; in the test on KM12 colon it was -30.6% (active).
As for `Nc1ccc(S(=O)(=O)c2ccc(NO)cc2)cc1`, the growth in the test on SR leukemia is 129%; with RPMI-8226 leukemia, 106%; in the test with OVCAR-8 ovarian, 95.6%; in the test on OVCAR-5 ovarian it was 80.4%; in the test on OVCAR-4 ovarian, 88.6%; in the test on SK-OV-3 ovarian it was 94.2%. The growth in the test with IGROV1 ovarian is 1.89% (active); in the test on OVCAR-3 ovarian, 131%; in the test with NCI/ADR-RES ovarian, 90.3%; with T-47D breast it was 96.9%; in the test with BT-549 breast, 80%; in the test on MDA-MB-435 melanoma, 97.3%. Besides, the growth in the test on SW-620 colon is 104%; in the test on MCF7 breast, 95.1%; in the test with HCT-116 colon, 98.9%; in the test on HCC-2998 colon it was 92.6%; with KM12 colon, 116%.
As for `Cc1c(Cc2ccccc2)c(=O)oc2c(C)c(OCc3n[nH]c(=S)o3)ccc12`, the growth with SR leukemia was 5.04% (active); with RPMI-8226 leukemia, 56.6%; with OVCAR-8 ovarian, 30.6%; in the test on OVCAR-5 ovarian it was 89.9%; in the test with OVCAR-4 ovarian it was 43.8%; with SK-OV-3 ovarian, 86.9%. The growth in the test on IGROV1 ovarian is 67.3%; in the test with OVCAR-3 ovarian, 74.5%; in the test on NCI/ADR-RES ovarian, 99.6%; with T-47D breast, 53.1%; in the test on BT-549 breast, 96.9%; in the test with MDA-MB-435 melanoma it was 61.5%. Besides, the growth with SW-620 colon was -7.67% (active); with MCF7 breast, 14.5%; with HCT-116 colon, 6.37% (active); with HCC-2998 colon it was 94.9%; with KM12 colon, 43.1%.
Turning to `COc1ccc(C2=NN(C(=O)c3cc(-c4ccc(C)cc4)nc4ccccc34)C(c3cc(-c4ccccc4)nn3-c3ccccc3)C2)cc1` (configuration not stated), the growth is 89.5% in the test with SR leukemia; 78.1% in the test with RPMI-8226 leukemia; 93.3% in the test with OVCAR-8 ovarian; 102% with OVCAR-5 ovarian; 93.3% in the test with OVCAR-4 ovarian; 112% with SK-OV-3 ovarian. In addition, the growth in the test on IGROV1 ovarian is 98.3%; with OVCAR-3 ovarian it was 84.4%; in the test with NCI/ADR-RES ovarian, 92.5%; in the test with T-47D breast, 72.7%; with BT-549 breast it was 90.6%; with MDA-MB-435 melanoma, 102%. The growth in the test on SW-620 colon was 96.7%; in the test on MCF7 breast, 88.4%; with HCT-116 colon, 81.4%; in the test with HCC-2998 colon, 102%; in the test on KM12 colon, 90.8%.
Turning to `O=CN/N=C/c1ccc(Cl)c([N+](=O)[O-])c1`, the growth was 39.9% with SR leukemia; 15.6% in the test with RPMI-8226 leukemia; 18.1% with OVCAR-8 ovarian; 31% with OVCAR-5 ovarian; 49.6% in the test on OVCAR-4 ovarian; 46.9% in the test with SK-OV-3 ovarian. In addition, the growth is 16.9% with IGROV1 ovarian; 18.1% in the test on OVCAR-3 ovarian; 107% in the test on NCI/ADR-RES ovarian; 25.3% in the test on T-47D breast; 42.6% in the test with BT-549 breast; 18.9% in the test on MDA-MB-435 melanoma. In addition, the growth in the test on SW-620 colon is 17.6%; in the test on MCF7 breast, 6.05% (active); in the test with HCT-116 colon, 16.2%; in the test with HCC-2998 colon, 27.2%; in the test with KM12 colon, 7.24% (active).
As to `O=C(O)CS(=O)c1ccc(Cl)cc1` (configuration not stated), the growth was 84.9% in the test on SR leukemia; 116% with RPMI-8226 leukemia; 99% in the test with OVCAR-8 ovarian; 95.5% in the test with OVCAR-5 ovarian; 114% in the test on OVCAR-4 ovarian; 107% in the test on SK-OV-3 ovarian. For the same compound, the growth with IGROV1 ovarian is 115%; with OVCAR-3 ovarian it was 115%; in the test with NCI/ADR-RES ovarian, 109%; in the test with T-47D breast, 101%; with BT-549 breast it was 99.8%; with MDA-MB-435 melanoma, 102%. Besides, the growth in the test on SW-620 colon was 106%; in the test on MCF7 breast, 101%; in the test with HCT-116 colon, 97.6%; in the test on HCC-2998 colon it was 97.1%; in the test on KM12 colon it was 103%.
Take `Oc1ccc([S+](c2ccc(O)cc2)c2ccc(O)cc2)cc1`: the growth in the test on SR leukemia is 89.1%; with RPMI-8226 leukemia it was 96%; with OVCAR-8 ovarian it was 94.3%; in the test with OVCAR-5 ovarian it was 101%; in the test on OVCAR-4 ovarian, 107%; in the test with SK-OV-3 ovarian it was 106%. Further, the growth in the test with IGROV1 ovarian was 110%; with OVCAR-3 ovarian, 114%; in the test on NCI/ADR-RES ovarian, 112%; with T-47D breast it was 107%; in the test with BT-549 breast it was 107%; in the test with MDA-MB-435 melanoma it was 107%. For the same compound, the growth in the test with SW-620 colon is 107%; in the test on MCF7 breast it was 98.8%; in the test on HCT-116 colon, 107%; with HCC-2998 colon it was 106%; with KM12 colon it was 107%.
